# From PubChem BioAssay
# Active and inactive are the calls of the source. No stated cut-off is given here; in the data, active means inhibition above about 31%; inactive means the rest.
# Test: reversal of MRP1-mediated doxorubicin resistance, pilot screen, H69AR cells, doxorubicin co-treatment (AID 601)
# Conditions: H69AR cells, CellTiter-Glo, 72 h; compound alone cytotoxicity; at 10 µM
row,SMILES,viability [%]
1,O=C1C2ON(c3ccc(Cl)cc3)C(c3ccco3)C2C(=O)N1c1ccccc1 (stereo not given),100
2,CCOC(=O)N1CCN(C(=O)c2ccc3c(=O)n(Cc4ccc(OC)cc4)c(=S)[nH]c3c2)CC1,72.5
3,O=C(O)/C=C/c1ccc(O)c(O)c1,97.9
4,COC(=O)Nc1sc2c(c1C(N)=O)CCCCCC2,99.5
5,CC1(C)NC(=O)N(CC(O)CN2CCCC2)C1=O (stereo not given),97.2
6,Cc1cc(=O)n2nc(N3CCCC(C(=O)N4CCc5ccccc54)C3)sc2n1 (stereo not given),85.8
7,CCN(CC)S(=O)(=O)c1cccc(-c2nnc(SCCOc3ccccc3C)o2)c1,87.9
8,CCOC(=O)CSC1=C(C#N)C(c2ccc3c(c2)OCO3)CC(=O)N1 (stereo not given),13.1
9,N#CC1=C(N)OC2=C(CCC/C2=C/c2ccoc2)C1c1ccoc1 (stereo not given),80.8
10,O=C(NCc1ccc2c(c1)OCO2)C1CCC(CNS(=O)(=O)c2ccccc2)CC1 (stereo not given),92.2
11,COC(=O)CCN(C(=O)c1ccc2c(c1)OCO2)c1ccccn1,98.5
12,CC1CCCc2sc3nc(NCc4ccco4)n4ncnc4c3c21 (stereo not given),83.3
13,CCC(=O)OC1(C#CCOc2ccc(OC)cc2)CCN(C)CC1,105
14,O=C(CCCCn1c(=O)c2ccccc2n(Cc2ccc(Cl)cc2)c1=O)NCc1ccco1,29.6
15,CC1CNCCN1S(=O)(=O)c1cccc2cnccc12 (stereo not given),102
16,CN(Cc1ccccc1)C(=O)c1cc(-c2ccc(Br)cc2)on1,103
17,CCOc1ccc2nc(SCC(=O)Nc3ncccn3)[nH]c2c1,105
18,CCCC(=O)Nc1nnc(CC(=O)N2CCCC2)s1,96.9
19,Cc1csc(SCCn2c(N3CCCC3)nc3c2c(=O)[nH]c(=O)n3C)n1,100
20,Cc1ccccc1NC(=O)CN1CCC(NC(=O)Nc2ccccc2)CC1,84.8

row,SMILES,viability [%]
1,COc1cc2c(=O)nc3n(c2cc1OC)C(c1ccccc1)N=C(N)N3 (stereo not given),97.1
2,CCOC(=O)c1[nH]c2cc(OC)c(OC)cc2c1NC(=O)C(C)N1CCN(Cc2ccccc2)CC1 (stereo not given),59.2
3,O=C(Nc1ncnc2sc3c(c12)CCC3)c1ccco1,80.1
4,CC(C)(C#N)Nn1cnnc1,85.9
5,CCC1CCCCN1CCCNC(=O)c1ccc(CS(=O)(=O)Cc2ccccc2F)o1 (stereo not given),92.9
6,COc1cccc(OCc2nnc(SCC(=O)OCc3ccccc3)o2)c1,97
7,CC(=O)[C@H]1[C@H](C#N)C[C@H]2[C@@H]3CC=C4C[C@@H](O)CC[C@]4(C)[C@H]3CC[C@@]21C,87
8,Cc1ccc(CNc2cc(-c3nn4c(C)nnc4s3)ccc2C)s1,58.8
9,Cn1c(=O)c2c(nc(Br)n2CCSc2nnnn2-c2ccccc2)n(C)c1=O,80.4
10,COc1ccc(NS(=O)(=O)c2ccc(N)cc2)nn1,104
11,CC(=O)NCCC(=O)Nc1ccc(C)c(F)c1,91.4
12,Clc1ccccc1CN1CCc2sccc2C1,99
13,Cn1c(=O)[nH]c(=O)c2c1nc(Br)n2Cc1ccccc1F,86.9
14,Cc1cc(NC(=O)CSc2nc(C3CC3)nc3sc4c(c23)CCC(C)C4)no1 (stereo not given),102
15,Cc1csc(NC(=O)c2cccs2)n1,89.7
16,O=C(NC1CCCC1)C(NS(=O)(=O)c1cccc2nsnc12)c1ccccc1 (stereo not given),79
17,O=C(CSc1nnc(Cc2ccccc2)n1-c1cccc(Cl)c1)N1CCOCC1,85.6
18,Cc1ccc(-n2c(C)cc3c2CCCC3=O)cc1,93.3
19,COc1ccc(-n2c(SCC(N)=O)nc3sc4c(c3c2=O)CCN(C)C4)cc1,101
20,CCOC(=O)C1CCN(C(=O)Nc2ccc3nc(C)c(C)nc3c2)CC1,95.5

# Test: 384-well plate pilot, post-Golgi transport modulator project, inhibition of yeast transport mutant growth (AID 636)
# Conditions: absorbance 615 nm, about 18 h, stronger effect = higher value
row,SMILES,inhibition
1,O=C1C2ON(c3ccc(Cl)cc3)C(c3ccco3)C2C(=O)N1c1ccccc1 (stereo not given),-2.6% (inactive)
2,CCOC(=O)N1CCN(C(=O)c2ccc3c(=O)n(Cc4ccc(OC)cc4)c(=S)[nH]c3c2)CC1,-0.13% (inactive)
3,O=C(O)/C=C/c1ccc(O)c(O)c1,-0.39% (inactive)
4,COC(=O)Nc1sc2c(c1C(N)=O)CCCCCC2,-1.82% (inactive)
5,CC1(C)NC(=O)N(CC(O)CN2CCCC2)C1=O (stereo not given),0.13% (inactive)
6,Cc1cc(=O)n2nc(N3CCCC(C(=O)N4CCc5ccccc54)C3)sc2n1 (stereo not given),-6.76% (inactive)
7,CCN(CC)S(=O)(=O)c1cccc(-c2nnc(SCCOc3ccccc3C)o2)c1,-2.6% (inactive)
8,CCOC(=O)CSC1=C(C#N)C(c2ccc3c(c2)OCO3)CC(=O)N1 (stereo not given),-5.41% (inactive)
9,N#CC1=C(N)OC2=C(CCC/C2=C/c2ccoc2)C1c1ccoc1 (stereo not given),-5.95% (inactive)
10,O=C(NCc1ccc2c(c1)OCO2)C1CCC(CNS(=O)(=O)c2ccccc2)CC1 (stereo not given),0.52% (inactive)
11,COC(=O)CCN(C(=O)c1ccc2c(c1)OCO2)c1ccccn1,-8.22% (inactive)
12,CC1CCCc2sc3nc(NCc4ccco4)n4ncnc4c3c21 (stereo not given),-3.97% (inactive)
13,CCC(=O)OC1(C#CCOc2ccc(OC)cc2)CCN(C)CC1,-0.53% (inactive)
14,O=C(CCCCn1c(=O)c2ccccc2n(Cc2ccc(Cl)cc2)c1=O)NCc1ccco1,-1.17% (inactive)
15,CC1CNCCN1S(=O)(=O)c1cccc2cnccc12 (stereo not given),1.3% (inactive)
16,CN(Cc1ccccc1)C(=O)c1cc(-c2ccc(Br)cc2)on1,-4% (inactive)
17,CCOc1ccc2nc(SCC(=O)Nc3ncccn3)[nH]c2c1,-1.62% (inactive)
18,CCCC(=O)Nc1nnc(CC(=O)N2CCCC2)s1,-9.73% (inactive)
19,Cc1csc(SCCn2c(N3CCCC3)nc3c2c(=O)[nH]c(=O)n3C)n1,-1.49% (inactive)
20,Cc1ccccc1NC(=O)CN1CCC(NC(=O)Nc2ccccc2)CC1,-7.7% (inactive)

row,SMILES,inhibition
1,COc1cc2c(=O)nc3n(c2cc1OC)C(c1ccccc1)N=C(N)N3 (stereo not given),-2.84% (inactive)
2,CCOC(=O)c1[nH]c2cc(OC)c(OC)cc2c1NC(=O)C(C)N1CCN(Cc2ccccc2)CC1 (stereo not given),-4.59% (inactive)
3,O=C(Nc1ncnc2sc3c(c12)CCC3)c1ccco1,-4.73% (inactive)
4,CC(C)(C#N)Nn1cnnc1,-4.73% (inactive)
5,CCC1CCCCN1CCCNC(=O)c1ccc(CS(=O)(=O)Cc2ccccc2F)o1 (stereo not given),-7.4% (inactive)
6,COc1cccc(OCc2nnc(SCC(=O)OCc3ccccc3)o2)c1,-6.93% (inactive)
7,CC(=O)[C@H]1[C@H](C#N)C[C@H]2[C@@H]3CC=C4C[C@@H](O)CC[C@]4(C)[C@H]3CC[C@@]21C,-2.73% (inactive)
8,Cc1ccc(CNc2cc(-c3nn4c(C)nnc4s3)ccc2C)s1,-2.6% (inactive)
9,Cn1c(=O)c2c(nc(Br)n2CCSc2nnnn2-c2ccccc2)n(C)c1=O,-4.59% (inactive)
10,COc1ccc(NS(=O)(=O)c2ccc(N)cc2)nn1,-0.78% (inactive)
11,CC(=O)NCCC(=O)Nc1ccc(C)c(F)c1,-2.05% (inactive)
12,Clc1ccccc1CN1CCc2sccc2C1,1.95% (inactive)
13,Cn1c(=O)[nH]c(=O)c2c1nc(Br)n2Cc1ccccc1F,3.15% (inactive)
14,Cc1cc(NC(=O)CSc2nc(C3CC3)nc3sc4c(c23)CCC(C)C4)no1 (stereo not given),-5.2% (inactive)
15,Cc1csc(NC(=O)c2cccs2)n1,-1.43% (inactive)
16,O=C(NC1CCCC1)C(NS(=O)(=O)c1cccc2nsnc12)c1ccccc1 (stereo not given),-8.08% (inactive)
17,O=C(CSc1nnc(Cc2ccccc2)n1-c1cccc(Cl)c1)N1CCOCC1,-4.8% (inactive)
18,Cc1ccc(-n2c(C)cc3c2CCCC3=O)cc1,-9.07% (inactive)
19,COc1ccc(-n2c(SCC(N)=O)nc3sc4c(c3c2=O)CCN(C)C4)cc1,6.16% (inactive)
20,CCOC(=O)C1CCN(C(=O)Nc2ccc3nc(C)c(C)nc3c2)CC1,-3.87% (inactive)
